The source of these data is PubChem BioAssay (EPA / NIEHS).

A short description of assay [1]: ACEA_ER_80hr: ACEA Biosciences xCELLigence Real-Time Cell Analysis on Estrogen Receptor Agonism for Proliferation (AID 2282667; active = hit-call score of the fitted dose curve at least 0.9, where 1 is the maximum). The note with it: T47D proliferation, impedance (xCELLigence), 80 h. An outline of the steps:
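Real-time electrical impedance tracked growth of the human breast line T47D, with the 80 h post-dosing value used. Dosing spanned eight 1:4 steps down from a 100 uM final top concentration, run in duplicate.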

Assay [2] in a line: ATG_CRE_CIS: Attagene CIS-FACTORIAL HepG2 Assay for human cAMP Responsive Element (CRE) binding protein 3 (AID 2282926). The conditions noted are these: HepG2 CRE cis-reporter, Attagene multiplexed mRNA; actives raise or lower the signal. An outline of the steps:
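Assay format: transient reporter transfection of HepG2, 24 h treatment, total RNA isolation with DNase I step. Reporter abundance read by fluorescence after PCR and capillary separation; DMSO-normalised gain or loss fitting.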

Assay [3] deals with CCAAT/enhancer-binding protein beta (Homo sapiens) (UniProt P17676). The assay can be described thus: ATG_C_EBP_CIS: Attagene CIS-FACTORIAL HepG2 Assay for human CCAAT/Enhancer Binding Protein (C/EBP) beta (AID 2282927). The note with it: HepG2 Attagene cis-factorial transcription factor reporter; actives raise or lower the signal. Summed up: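 Changes in reporter mRNA, rather than exogenous chimeric receptor activity, reflect native C/EBP signalling in transfected HepG2 cells dosed for 24 h; transcripts are detected by RT-PCR and capillary electrophoresis.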

Assay [4] is described as follows: ATG_CMV_CIS: Attagene CIS-FACTORIAL HepG2 Assay for human CMV (Internal Marker) (AID 2282928).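 Also: endpoint acts as a background internal control marker rather than a target.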 The conditions noted are these: HepG2 CMV promoter reporter, transcription factor profiling; actives raise or lower the signal. Summed up:
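Reporter transcripts from transfected HepG2 cells are isolated after 24 h of chemical dosing, reverse-transcribed and amplified. Fragments labeled with 6-FAM are cut with HpaI and quantified by capillary electrophoresis; DMSO defines baseline.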

Assay [5] has as its target Aryl hydrocarbon receptor (Homo sapiens) (UniProt P35869). Nature of the assay: ATG_Ahr_CIS: Attagene CIS-FACTORIAL HepG2 Assay for human Aryl Hydrocarbon Receptor (Ahr) (AID 2282930). The note with it: HepG2 AhR cis-factorial reporter transcription; actives raise or lower the signal. Summed up: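 HepG2, transient MRTU (cis) transfection, 24 h exposure. RNA → cDNA → PCR → 6-FAM primer extension → HpaI 2 h 37 C → CE. Fit: bidirectional, DMSO baseline.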

Assay [6] can be described thus: ATG_AP_1_CIS: Attagene CIS-FACTORIAL HepG2 Assay for human Activator Protein 1 (AP-1) (AID 2282931). The conditions noted are these: HepG2 Attagene cis-factorial AP-1 reporter mRNA; actives raise or lower the signal. Summed up:
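Bidirectional concentration-response fitting against DMSO controls. Underlying signal: reporter mRNA from cis-promoter constructs in transiently transfected HepG2, measured after 24 h by RT-PCR and capillary electrophoresis.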

A short description of assay [7]: ATG_AP_2_CIS: Attagene CIS-FACTORIAL HepG2 Assay for human Activator Protein 2 (AP-2) (AID 2282932). The conditions noted are these: HepG2 AP-2 cis-reporter, Attagene transcription factor profiling; actives raise or lower the signal. An outline of the steps: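 Transiently transfected HepG2 cells are exposed to chemical for 24 h. Reporter transcripts are then measured as fluorescence following RT-PCR and capillary separation, and gain- or loss-of-signal is fitted relative to DMSO.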

Assay [8] is described as follows: ATG_BRE_CIS: Attagene CIS-FACTORIAL HepG2 Assay for human Bone Morphogenetic Protein (BMP) Response Element (BRE) (AID 2282933). The conditions noted are these: HepG2 BMP response element reporter, Attagene transcription factor profiling; actives raise or lower the signal. Summed up:
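HepG2 cells transiently transfected with multiplexed cis-element reporter units were dosed with chemical for 24 h. Reporter mRNA was measured by RT-PCR with fluorescent labelling, HpaI digestion and capillary electrophoresis; bidirectional fitting relative to DMSO.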

Assay [9] concerns the target Transcription factor E2F1 (Homo sapiens) (UniProt Q01094). Nature of the assay: ATG_E2F_CIS: Attagene CIS-FACTORIAL HepG2 Assay for human E2F Transcription Factor 1 (AID 2282935). The conditions noted are these: HepG2 Attagene cis-reporter, E2F reporter RNA transcripts; actives raise or lower the signal. Summed up:
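Fluorescent RT-PCR products, digested with HpaI for 2 h at 37 C, are separated by capillary electrophoresis. Source RNA comes from transfected HepG2 cultures treated for 24 h.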

Assay [10] in a line: ATG_E_Box_CIS: Attagene CIS-FACTORIAL HepG2 Assay for human Enhancer Box (E-box) (AID 2282936). The conditions noted are these: HepG2 E-box cis-reporter transcription, actives raise or lower the signal. Summed up:
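Fluorescent reporter fragments separated by capillary electrophoresis gave the signal; mRNA came from HepG2 cells transfected with cis-element reporters and treated 24 h. Curves fitted bidirectionally relative to DMSO controls.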

A short description of assay [11]: ATG_M_61_CIS: Attagene CIS-FACTORIAL HepG2 Assay for M61 Transcription Factor (Internal Marker) (AID 2282937). The conditions noted are these: HepG2 Attagene CIS-FACTORIAL M61 internal marker reporter; actives raise or lower the signal. An outline of the steps: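 Fluorescence from labelled cDNA fragments, separated by capillary electrophoresis, quantifies reporter induction. HepG2 cells bearing transiently transfected cis-promoter MRTUs were incubated with test chemical for 24 h; DMSO defined baseline for gain/loss fitting.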

Assay [12] can be described thus: ATG_EGR_CIS: Attagene CIS-FACTORIAL HepG2 Assay for human Early Growth Response 1 (EGR1) (AID 2282938). The conditions noted are these: HepG2 Attagene CIS-FACTORIAL EGR reporter mRNA; actives raise or lower the signal. An outline of the steps: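 Cell-based multiplex transcription assay: HepG2 carrying transfected cis-element reporter units, 24 h chemical treatment. Fluorescence from capillary electrophoresis of RT-PCR products gives mRNA levels; fitting is bidirectional relative to DMSO.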

The nature of assay [13]: ATG_M_19_CIS: Attagene CIS-FACTORIAL HepG2 Assay for M19 Transcription Factor (Internal Marker) (AID 2282939). The conditions noted are these: HepG2 Attagene CIS-FACTORIAL M19 internal marker reporter; actives raise or lower the signal. Summed up: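 HepG2 cells transiently transfected with cis-regulated multiple reporter transcription units were dosed for 24 h; reporter mRNA was quantified by RT-PCR, 6-FAM primer-extension labelling, HpaI digestion and capillary electrophoresis, with bidirectional fitting against DMSO baseline.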

The nature of assay [14]: ATG_ERE_CIS: Attagene CIS-FACTORIAL HepG2 Assay for Estrogen Response Element (ERE) (AID 2282940). The conditions noted are these: HepG2 ERE cis-reporter, Attagene RNA transcript; actives raise or lower the signal. Summed up: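 HepG2 cells transiently transfected with cis-promoter-driven multiplexed reporter transcription units report endogenous TF activity. After 24 h compound exposure, reporter mRNA is quantified by RT-PCR with capillary electrophoresis fluorescence; bidirectional fitting versus DMSO baseline.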

Assay [15] concerns the target Hepatocyte nuclear factor 3-beta (Homo sapiens) (UniProt Q9Y261). Nature of the assay: ATG_FoxA2_CIS: Attagene CIS-FACTORIAL HepG2 Assay for human Forkhead box A2 (FOXA2) (AID 2282942). The note with it: HepG2 cis-reporter transcription factor activity, 24 h; actives raise or lower the signal. Summed up: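 In transiently transfected human HepG2 cells, promoter-driven reporter mRNA levels after 24 h chemical exposure are determined via RT-PCR with capillary electrophoresis. DMSO serves as baseline for bidirectional fitting.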

Assay [16] can be described thus: ATG_FoxO_CIS: Attagene CIS-FACTORIAL HepG2 Assay for human Forkhead box O (FoxO) (AID 2282943). The note with it: HepG2 Attagene cis-reporter, FoxO element, mRNA; actives raise or lower the signal. An outline of the steps: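 Human hepatoma HepG2 cells carry transiently introduced reporter transcription units controlled by cis promoter elements. Chemical treatment lasted 24 h, and mRNA signal was compared with DMSO.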

A short description of assay [17]: ATG_GATA_CIS: Attagene CIS-FACTORIAL HepG2 Assay for human GATA Binding Protein (AID 2282944). The conditions noted are these: HepG2 GATA cis-element reporter, Attagene multiplex mRNA; actives raise or lower the signal. Summed up: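 HepG2 cells transiently transfected with multiplexed cis-element reporter units reflecting endogenous transcription factor activity; reporter mRNA measured after 24 h dosing by RT-PCR, 6-FAM labeling, HpaI digestion and capillary electrophoresis. Bidirectional fitting versus DMSO baseline.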

A short description of assay [18]: ATG_Ets_CIS: Attagene CIS-FACTORIAL HepG2 Assay for human Erythroblast Transformation Specific (ETS) (AID 2282941). The note with it: HepG2 ETS cis-reporter transcription, actives raise or lower the signal. Summed up:
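Bidirectional fit versus DMSO of reporter mRNA signal, detected by RT-PCR and capillary electrophoresis in HepG2 cells transiently transfected with cis-element reporters and dosed 24 h.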

For assay [19], the target named is Retinoic acid receptor alpha (Homo sapiens) (UniProt P10276). The assay can be described thus: ATG_DR5_RAR_CIS: Attagene CIS-FACTORIAL HepG2 Assay for human Retinoic Acid Receptor Alpha (RARE), DR5 submotif (AID 2282934). The note with it: HepG2 Attagene cis-factorial RARE DR5 reporter, mRNA; actives raise or lower the signal. An outline of the steps: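 HepG2, transient cis-reporter transfection, 24 h exposure. mRNA readout: RT-PCR, FAM label, HpaI cut, capillary electrophoresis. DMSO baseline, gain/loss fitting.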

Records with an inconclusive call do not appear. The source made the active and inactive calls. The calls were made as follows, unless noted: active = hit-call score of the fitted dose curve at least 0.9, where 1 is the maximum; inactive = score below 0.9.

Chain of Hepatocyte nuclear factor 3-beta (Homo sapiens) (Q9Y261 whole entry, looked up): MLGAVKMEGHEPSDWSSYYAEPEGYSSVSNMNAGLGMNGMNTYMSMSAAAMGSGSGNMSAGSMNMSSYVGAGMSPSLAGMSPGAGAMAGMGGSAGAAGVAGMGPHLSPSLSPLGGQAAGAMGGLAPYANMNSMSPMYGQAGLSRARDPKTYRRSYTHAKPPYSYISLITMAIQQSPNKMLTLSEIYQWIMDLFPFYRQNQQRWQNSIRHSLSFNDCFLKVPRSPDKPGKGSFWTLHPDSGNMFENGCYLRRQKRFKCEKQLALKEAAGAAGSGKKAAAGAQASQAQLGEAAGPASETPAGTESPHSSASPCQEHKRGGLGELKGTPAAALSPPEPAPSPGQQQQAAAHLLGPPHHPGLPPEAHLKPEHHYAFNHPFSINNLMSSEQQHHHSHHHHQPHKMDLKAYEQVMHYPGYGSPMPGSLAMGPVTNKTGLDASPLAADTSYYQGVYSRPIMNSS
Chain of Transcription factor E2F1 (Homo sapiens) (Q01094 whole entry, looked up): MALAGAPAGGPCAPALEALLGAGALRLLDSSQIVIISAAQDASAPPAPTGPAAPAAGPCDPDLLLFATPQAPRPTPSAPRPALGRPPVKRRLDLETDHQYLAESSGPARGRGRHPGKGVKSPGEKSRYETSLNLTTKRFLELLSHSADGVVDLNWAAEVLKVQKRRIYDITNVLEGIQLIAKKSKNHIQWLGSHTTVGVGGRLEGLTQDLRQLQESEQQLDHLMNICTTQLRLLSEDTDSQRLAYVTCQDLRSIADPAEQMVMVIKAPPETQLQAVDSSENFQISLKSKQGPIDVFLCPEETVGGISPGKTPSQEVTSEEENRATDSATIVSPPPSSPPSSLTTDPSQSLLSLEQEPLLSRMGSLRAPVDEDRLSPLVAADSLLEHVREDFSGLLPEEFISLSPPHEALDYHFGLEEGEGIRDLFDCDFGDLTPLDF
Chain of CCAAT/enhancer-binding protein beta (Homo sapiens) (P17676 whole entry, looked up): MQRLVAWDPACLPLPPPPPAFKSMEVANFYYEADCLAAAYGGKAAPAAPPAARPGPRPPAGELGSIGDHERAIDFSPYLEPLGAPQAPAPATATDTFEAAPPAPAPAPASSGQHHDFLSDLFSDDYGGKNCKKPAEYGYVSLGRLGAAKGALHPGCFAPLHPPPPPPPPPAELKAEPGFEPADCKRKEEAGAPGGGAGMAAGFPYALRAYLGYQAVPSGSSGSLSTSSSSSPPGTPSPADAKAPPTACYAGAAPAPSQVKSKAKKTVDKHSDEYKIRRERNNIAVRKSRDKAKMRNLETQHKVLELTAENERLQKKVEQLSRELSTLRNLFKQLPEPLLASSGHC
Chain of Retinoic acid receptor alpha (Homo sapiens) (P10276 whole entry, looked up): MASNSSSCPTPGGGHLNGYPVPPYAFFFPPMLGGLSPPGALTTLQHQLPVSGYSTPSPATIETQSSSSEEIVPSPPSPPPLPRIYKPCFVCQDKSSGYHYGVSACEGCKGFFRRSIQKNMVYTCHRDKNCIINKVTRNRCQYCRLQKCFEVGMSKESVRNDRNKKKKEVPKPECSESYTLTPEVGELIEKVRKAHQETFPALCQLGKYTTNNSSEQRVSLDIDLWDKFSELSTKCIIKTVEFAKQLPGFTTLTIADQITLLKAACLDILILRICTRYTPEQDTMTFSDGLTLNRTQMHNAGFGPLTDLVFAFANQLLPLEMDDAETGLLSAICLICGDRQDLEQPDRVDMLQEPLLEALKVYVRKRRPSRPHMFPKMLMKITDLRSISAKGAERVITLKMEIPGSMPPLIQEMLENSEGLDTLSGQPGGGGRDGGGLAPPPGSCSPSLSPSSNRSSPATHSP
Chain of Aryl hydrocarbon receptor (Homo sapiens) (P35869 whole entry, looked up): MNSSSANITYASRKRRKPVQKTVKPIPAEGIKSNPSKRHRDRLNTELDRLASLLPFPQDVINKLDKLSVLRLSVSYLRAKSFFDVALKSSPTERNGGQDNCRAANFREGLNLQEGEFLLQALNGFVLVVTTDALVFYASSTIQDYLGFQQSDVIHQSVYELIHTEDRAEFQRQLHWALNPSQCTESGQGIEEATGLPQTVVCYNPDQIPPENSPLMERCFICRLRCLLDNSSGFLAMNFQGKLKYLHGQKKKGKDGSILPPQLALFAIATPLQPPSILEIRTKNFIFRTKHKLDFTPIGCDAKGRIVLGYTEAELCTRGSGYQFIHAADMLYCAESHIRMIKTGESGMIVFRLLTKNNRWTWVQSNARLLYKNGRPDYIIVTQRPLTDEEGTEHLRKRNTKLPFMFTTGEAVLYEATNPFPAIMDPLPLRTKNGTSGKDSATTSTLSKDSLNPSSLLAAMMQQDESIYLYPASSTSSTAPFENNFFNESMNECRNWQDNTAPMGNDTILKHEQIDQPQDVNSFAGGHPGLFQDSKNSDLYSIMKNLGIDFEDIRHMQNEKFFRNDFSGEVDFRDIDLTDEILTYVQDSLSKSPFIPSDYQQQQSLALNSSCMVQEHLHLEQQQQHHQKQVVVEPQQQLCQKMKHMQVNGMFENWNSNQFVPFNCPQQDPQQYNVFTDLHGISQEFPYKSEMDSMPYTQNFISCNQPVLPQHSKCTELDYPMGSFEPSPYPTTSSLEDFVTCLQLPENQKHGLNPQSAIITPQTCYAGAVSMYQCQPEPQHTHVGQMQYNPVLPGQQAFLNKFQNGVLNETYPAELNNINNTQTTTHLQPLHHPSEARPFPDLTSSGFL

Take `CCOC(=O)c1ccccc1C`: the outcome in assay [1], in [2], in assay [3], in assay [4], in assay [5] and in assay [6] was inactive. Moreover, the result in assay [7], in assay [8], in assay [9], in [10], in assay [11] and in assay [12] was inactive. Moreover, the compound was called inactive in assay [13], in assay [14], in [15], in assay [16] and in assay [17].

For `CCC(C)c1ccccc1` (configuration not stated), the compound was called inactive in [1], in assay [2], in assay [3], in assay [4], in [5] and in assay [6]. In addition, the compound was classed as inactive in assay [7], in assay [8], in assay [9], in assay [10], in assay [11] and in [12]. The call in [13], in [14], in assay [18], in assay [15], in assay [16] and in assay [17] was inactive.

In the case of `CC(=O)CCC=C(C)C`, the compound was called inactive in [1], in [2], in assay [3], in assay [4], in assay [5] and in [7]. The compound was called inactive in assay [8], in assay [19], in assay [9], in assay [10], in assay [11] and in [12]. Further, the compound was classed as inactive in assay [13], in [14], in assay [18], in assay [15], in [16] and in assay [17].

A word on the AC50: it is the concentration at which the activity in the assay is half-maximal. Regarding `C=CC(=O)OCCCCCCCC(C)C`, the result in [1], in assay [4], in assay [5], in assay [6], in assay [7] and in assay [8] was inactive. For the same compound, the compound was called inactive in assay [9], in assay [11], in assay [12], in assay [13], in assay [18] and in assay [15]. Also, the outcome in [16] and in assay [17] was inactive. Also, the AC50 in assay [2] is 77.2 µM (active); in assay [3], 63.1 µM (active); in assay [10], 157 µM (active).

For `C=C(C)[C@@H]1CC=C(C)CC1`, the call in [1], in [2], in [3], in [4], in assay [5] and in assay [6] was inactive. The call in [7], in assay [8], in [9], in [10], in assay [11] and in [13] was inactive. Besides, the compound was called inactive in assay [14], in assay [18], in assay [15], in assay [16] and in [17].

As for `Clc1cc(Cl)c(Cl)c(Cl)c1Cl`, the outcome in [1], in assay [2], in [3], in assay [5], in [7] and in assay [19] was inactive. In addition, the compound was called inactive in assay [9], in [10], in assay [11], in [12], in [13] and in [14]. In addition, the result in assay [18], in assay [15], in assay [16] and in [17] was inactive. For the same compound, the AC50 in assay [4] was 50.7 µM (active).

As for `O=C(O)/C=C/c1ccccc1`, the AC50 in assay [1] was 2.06 µM (active); in [14], 42.5 µM (active). Also, the call in assay [2], in assay [3], in assay [4], in assay [5], in assay [6] and in assay [7] was inactive. Further, the call in assay [8], in [19], in assay [9], in assay [10], in [11] and in [12] was inactive. For the same compound, the outcome in assay [13], in assay [18], in assay [15], in assay [16] and in [17] was inactive.

As to `COc1ccc(-c2coc3cc(O)cc(O)c3c2=O)cc1`, the AC50 is 0.673 µM (active) in assay [1]; 21.6 µM (active) in assay [4]; 27 µM (active) in assay [5]; 64 µM (active) in assay [6]; 67.2 µM (active) in [8]; 0.397 µM (active) in [14]. Moreover, the compound was classed as inactive in assay [2], in [3], in [7], in [19], in assay [9] and in assay [10]. Besides, the compound was called inactive in assay [11], in assay [12], in [13], in [18], in [15] and in assay [16]. Besides, in assay [17], the call was inactive.
